Assay results reported in the supplement of paper PMC12067093, “Discovery and optimisation of a covalent ligand for TRIM25 and its application to targeted protein ubiquitination” (Chemical Science, 2025).
Of roughly 21,000 targets only a part is listed; those with the largest changes were picked by preference.

Compound: CC1Cc2ccccc2N1C(=O)C1CCCN(C1)C(=O)CCl (mixture of isomers) [TRIM25 ligand 11 (diastereomer mixture)]
Assay: probe-labelled cysteine peptide fold change vs DMSO (competition) (log2 fold change); higher = less target engagement (more negative = stronger competition)
Conditions: THP-1, incubation time: 4 h
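Note: competitive chemoproteomic profiling in live THP-1 cells with an iodoacetamide desthiobiotin (IA-DTB) probe, comparing probe-labelled peptide intensities in compound-treated cells against DMSO-treated controls.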

Sequence of UniProt O75643 (O75643 whole entry, looked up): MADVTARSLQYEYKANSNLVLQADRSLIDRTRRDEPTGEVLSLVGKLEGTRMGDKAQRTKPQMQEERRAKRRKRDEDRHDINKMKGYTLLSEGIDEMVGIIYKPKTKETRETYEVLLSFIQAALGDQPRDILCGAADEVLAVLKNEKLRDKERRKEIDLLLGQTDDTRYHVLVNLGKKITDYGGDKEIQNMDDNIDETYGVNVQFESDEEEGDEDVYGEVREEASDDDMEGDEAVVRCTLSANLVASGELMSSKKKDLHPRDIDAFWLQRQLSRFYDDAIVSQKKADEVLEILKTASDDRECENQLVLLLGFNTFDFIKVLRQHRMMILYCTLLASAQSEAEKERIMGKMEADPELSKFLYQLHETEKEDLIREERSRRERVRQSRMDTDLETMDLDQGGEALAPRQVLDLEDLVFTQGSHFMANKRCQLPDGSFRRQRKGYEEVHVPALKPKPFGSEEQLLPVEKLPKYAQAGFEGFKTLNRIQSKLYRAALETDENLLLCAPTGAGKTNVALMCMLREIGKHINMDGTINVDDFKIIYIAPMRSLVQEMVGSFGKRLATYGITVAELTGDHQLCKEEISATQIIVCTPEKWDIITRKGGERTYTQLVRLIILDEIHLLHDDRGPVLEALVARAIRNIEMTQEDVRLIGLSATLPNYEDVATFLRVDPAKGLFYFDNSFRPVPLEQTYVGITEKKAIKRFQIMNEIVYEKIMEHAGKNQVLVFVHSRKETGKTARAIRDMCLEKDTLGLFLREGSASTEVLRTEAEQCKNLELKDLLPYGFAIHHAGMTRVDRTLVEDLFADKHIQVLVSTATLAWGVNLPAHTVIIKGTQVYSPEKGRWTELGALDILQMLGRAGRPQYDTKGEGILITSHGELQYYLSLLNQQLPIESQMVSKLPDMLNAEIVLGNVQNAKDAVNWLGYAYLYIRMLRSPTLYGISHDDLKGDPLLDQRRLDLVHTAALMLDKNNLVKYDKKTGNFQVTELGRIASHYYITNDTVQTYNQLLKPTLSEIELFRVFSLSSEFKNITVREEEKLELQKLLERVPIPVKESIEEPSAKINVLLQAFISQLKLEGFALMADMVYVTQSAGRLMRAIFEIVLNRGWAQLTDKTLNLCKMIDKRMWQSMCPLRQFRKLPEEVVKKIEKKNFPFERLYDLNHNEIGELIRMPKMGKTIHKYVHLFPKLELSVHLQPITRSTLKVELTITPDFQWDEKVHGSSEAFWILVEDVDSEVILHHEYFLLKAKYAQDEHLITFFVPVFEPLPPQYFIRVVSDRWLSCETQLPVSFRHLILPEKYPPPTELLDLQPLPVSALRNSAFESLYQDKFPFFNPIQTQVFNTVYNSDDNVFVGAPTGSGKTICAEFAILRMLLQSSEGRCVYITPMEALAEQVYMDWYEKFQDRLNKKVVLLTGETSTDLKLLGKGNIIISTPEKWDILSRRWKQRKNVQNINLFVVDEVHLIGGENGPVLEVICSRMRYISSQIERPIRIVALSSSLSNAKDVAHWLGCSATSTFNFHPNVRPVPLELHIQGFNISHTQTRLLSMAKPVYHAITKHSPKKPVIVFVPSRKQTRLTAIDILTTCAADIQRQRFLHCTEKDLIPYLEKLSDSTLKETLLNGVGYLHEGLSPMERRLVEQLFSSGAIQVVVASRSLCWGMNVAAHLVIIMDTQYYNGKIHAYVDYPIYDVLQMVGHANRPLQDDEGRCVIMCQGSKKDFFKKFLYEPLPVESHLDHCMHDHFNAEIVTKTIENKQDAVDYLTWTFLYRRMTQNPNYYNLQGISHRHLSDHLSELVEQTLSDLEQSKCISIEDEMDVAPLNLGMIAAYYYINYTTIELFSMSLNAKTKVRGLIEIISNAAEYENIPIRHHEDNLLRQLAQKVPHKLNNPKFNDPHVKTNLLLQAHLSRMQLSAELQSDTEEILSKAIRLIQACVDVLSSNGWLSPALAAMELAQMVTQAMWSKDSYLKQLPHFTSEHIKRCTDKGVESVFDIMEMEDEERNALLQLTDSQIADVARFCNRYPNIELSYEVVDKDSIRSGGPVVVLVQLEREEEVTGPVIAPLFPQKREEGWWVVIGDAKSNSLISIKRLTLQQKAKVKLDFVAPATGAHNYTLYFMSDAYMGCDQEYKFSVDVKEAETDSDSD
Sequence of UniProt Q15005 (Q15005 whole entry): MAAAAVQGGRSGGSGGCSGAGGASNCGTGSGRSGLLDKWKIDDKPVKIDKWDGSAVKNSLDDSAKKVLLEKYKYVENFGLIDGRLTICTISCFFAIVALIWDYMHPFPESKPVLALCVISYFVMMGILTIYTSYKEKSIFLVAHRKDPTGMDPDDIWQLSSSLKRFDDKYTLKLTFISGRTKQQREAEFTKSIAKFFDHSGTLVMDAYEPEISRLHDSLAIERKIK
Sequence of UniProt Q92925 (Q92925 whole entry, looked up): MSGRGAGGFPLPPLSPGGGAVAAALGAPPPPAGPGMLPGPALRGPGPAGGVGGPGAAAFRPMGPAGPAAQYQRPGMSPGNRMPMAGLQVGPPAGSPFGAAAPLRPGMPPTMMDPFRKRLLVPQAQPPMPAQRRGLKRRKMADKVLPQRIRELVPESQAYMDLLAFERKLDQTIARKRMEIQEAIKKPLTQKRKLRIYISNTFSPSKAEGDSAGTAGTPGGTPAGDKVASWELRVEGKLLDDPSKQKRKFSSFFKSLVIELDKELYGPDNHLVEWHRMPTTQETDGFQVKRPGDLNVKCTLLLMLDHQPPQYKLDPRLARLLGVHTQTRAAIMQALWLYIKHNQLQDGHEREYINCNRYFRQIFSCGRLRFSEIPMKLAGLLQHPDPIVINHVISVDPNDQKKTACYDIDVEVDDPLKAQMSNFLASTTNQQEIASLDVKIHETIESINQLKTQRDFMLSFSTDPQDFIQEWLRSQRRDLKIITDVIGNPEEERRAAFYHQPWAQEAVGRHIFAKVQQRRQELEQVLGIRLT
Sequence of UniProt Q92766 (Q92766 whole entry, looked up): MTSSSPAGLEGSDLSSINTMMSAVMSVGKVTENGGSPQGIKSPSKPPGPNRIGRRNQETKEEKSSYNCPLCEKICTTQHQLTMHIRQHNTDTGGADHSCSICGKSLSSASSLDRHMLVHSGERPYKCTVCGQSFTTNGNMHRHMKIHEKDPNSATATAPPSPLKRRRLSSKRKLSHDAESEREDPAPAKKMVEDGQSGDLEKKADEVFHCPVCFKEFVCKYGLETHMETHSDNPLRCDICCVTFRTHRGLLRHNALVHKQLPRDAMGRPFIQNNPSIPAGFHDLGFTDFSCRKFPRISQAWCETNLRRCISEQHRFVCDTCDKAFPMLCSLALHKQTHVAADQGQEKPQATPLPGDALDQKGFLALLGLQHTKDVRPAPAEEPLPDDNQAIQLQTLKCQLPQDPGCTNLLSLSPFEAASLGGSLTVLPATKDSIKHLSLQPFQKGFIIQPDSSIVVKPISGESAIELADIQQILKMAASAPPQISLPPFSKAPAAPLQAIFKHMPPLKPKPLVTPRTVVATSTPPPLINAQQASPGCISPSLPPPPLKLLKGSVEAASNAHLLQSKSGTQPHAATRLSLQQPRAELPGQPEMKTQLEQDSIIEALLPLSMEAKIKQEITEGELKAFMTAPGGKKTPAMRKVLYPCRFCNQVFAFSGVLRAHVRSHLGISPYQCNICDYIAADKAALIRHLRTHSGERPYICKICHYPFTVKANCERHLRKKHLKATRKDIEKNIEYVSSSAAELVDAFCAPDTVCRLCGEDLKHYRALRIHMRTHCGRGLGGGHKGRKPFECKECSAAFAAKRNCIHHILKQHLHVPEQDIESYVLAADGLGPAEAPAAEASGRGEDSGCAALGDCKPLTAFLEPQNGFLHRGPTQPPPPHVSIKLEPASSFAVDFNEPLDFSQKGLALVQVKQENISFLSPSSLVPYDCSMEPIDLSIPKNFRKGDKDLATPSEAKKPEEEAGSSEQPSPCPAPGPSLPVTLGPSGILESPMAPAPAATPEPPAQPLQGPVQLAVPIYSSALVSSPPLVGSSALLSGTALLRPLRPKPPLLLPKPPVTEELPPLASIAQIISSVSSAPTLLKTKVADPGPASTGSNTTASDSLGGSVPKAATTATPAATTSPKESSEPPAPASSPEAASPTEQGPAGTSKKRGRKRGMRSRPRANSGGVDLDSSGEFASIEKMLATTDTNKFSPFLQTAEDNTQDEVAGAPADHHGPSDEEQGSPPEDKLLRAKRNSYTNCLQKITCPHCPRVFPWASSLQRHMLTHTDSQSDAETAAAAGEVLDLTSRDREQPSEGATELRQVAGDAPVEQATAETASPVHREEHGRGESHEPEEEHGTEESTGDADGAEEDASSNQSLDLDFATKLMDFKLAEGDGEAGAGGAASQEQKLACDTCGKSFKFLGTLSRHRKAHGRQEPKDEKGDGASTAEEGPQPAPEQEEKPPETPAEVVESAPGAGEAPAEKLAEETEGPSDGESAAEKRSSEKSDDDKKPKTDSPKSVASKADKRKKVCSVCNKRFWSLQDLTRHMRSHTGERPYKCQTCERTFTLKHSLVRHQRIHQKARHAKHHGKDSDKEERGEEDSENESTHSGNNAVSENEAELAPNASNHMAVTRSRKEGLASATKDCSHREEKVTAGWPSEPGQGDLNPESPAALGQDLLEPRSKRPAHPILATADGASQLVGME
Sequence of UniProt Q9Y265 (Q9Y265 whole entry, looked up): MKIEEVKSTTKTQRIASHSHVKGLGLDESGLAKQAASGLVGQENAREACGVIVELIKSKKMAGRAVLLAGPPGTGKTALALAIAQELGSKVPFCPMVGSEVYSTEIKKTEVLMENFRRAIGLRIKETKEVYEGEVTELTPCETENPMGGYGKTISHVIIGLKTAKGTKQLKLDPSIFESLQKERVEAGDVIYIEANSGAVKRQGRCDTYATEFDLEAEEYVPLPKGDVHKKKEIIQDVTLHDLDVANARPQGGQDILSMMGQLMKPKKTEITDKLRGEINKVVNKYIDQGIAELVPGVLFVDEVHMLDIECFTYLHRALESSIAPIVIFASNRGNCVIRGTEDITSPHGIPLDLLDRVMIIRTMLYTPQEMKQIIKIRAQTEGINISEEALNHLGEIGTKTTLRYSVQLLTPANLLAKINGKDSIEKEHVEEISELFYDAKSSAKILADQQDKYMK

Target	probe-labelled cysteine peptide fold change (10 µM)	probe-labelled cysteine peptide fold change (50 µM)
SLC4A7_Q9Y6M7_120_VQFILGTEDDDEEHIPHDLFTEMDELCYR (UniProt Q9Y6M7)	0.222	-0.577
RTRAF_Q9Y224_19_LTALDYHNPAGFNCK (UniProt Q9Y224)	0.414	0.404
SLFN11_Q7Z7L1_322_VNPFCCAVFSEAPNSWIVEDK (UniProt Q7Z7L1)	0.661	0.447
SND1_Q7KZF4_96_EVCFTIENK (UniProt Q7KZF4)	0.00729	0.0683
SPCS2_Q15005_17+26_SGGSGGCSGAGGASNCGTGSGR (UniProt Q15005)	-0.266	-0.603
SH3KBP1_Q96B97_301_DCIDVGWWEGELNGRR (UniProt Q96B97)	-0.0866	-0.063
RPS28_P62857_27_TGSQGQCTQVRVEFMDDTSR (UniProt P62857)	-0.718	-0.281
SEC23B_Q15437_434_GPCVSENELGVGGTSQWK (UniProt Q15437)	0.0914	0.096
SLC7A7_Q9UM01_349_EGHLPDAICMIHVER (UniProt Q9UM01)	0.0357	0.0274
SMARCC1_Q92922_761_VDPTYGLESSCIAGTGPDEPEKLEGAEEEK (UniProt Q92922)	-0.397	-0.234
SMCHD1_A6NHR9_474_RPIFECFWNGR (UniProt A6NHR9)	-0.00857	0.0994
RPS6KA3_P51812_436_EDIGVGSYSVCK<|>RPS6KA2_Q15349_429_EDIGVGSYSVCK (UniProt Q15349+P51812)	-0.0733	-0.656
SATB2_Q9UPW6_159_IQLQSCSK (UniProt Q9UPW6)	0.071	-0.00125
RUVBL1_Q9Y265_94_VPFCPMVGSEVYSTEIK (UniProt Q9Y265)	0.0537	-0.0791
SRBD1_Q8N5C6_912_SIVCLEDLQIGTVLTGK (UniProt Q8N5C6)	0.0769	-0.14
SIRT5_Q9NXA8_293+303_FHFQGPCGTTLPEALACHENETVS (UniProt Q9NXA8)	0.203	-0.0498
RSF1_Q96T23_1311_IETDEEESCDNAHGDANQPAR (UniProt Q96T23)	0.0514	0.0946
SMN2_Q16637_60_NGDICETSGKPK (UniProt Q16637)	-0.146	-0.16
SCAF11_Q99590_553_TDVCTVHLPNDFPTCLTSESK (UniProt Q99590)	0.0519	-0.221
SETDB1_Q15047_385_RCEWIYR (UniProt Q15047)	0.156	0.176
SBF1_O95248_839_VCTESGVTSDHLK (UniProt O95248)	0.116	0.0908
SNRNP200_O75643_576_RLATYGITVAELTGDHQLCK (UniProt O75643)	-0.0593	0.102

Target	probe-labelled cysteine peptide fold change (10 µM)	probe-labelled cysteine peptide fold change (50 µM)
SLC25A5_P05141_257_KGTDIMYTGTLDCWR (UniProt P05141)	-0.0817	-0.062
SORD_Q00796_179_VLVCGAGPIGMVTLLVAK (UniProt Q00796)	-0.904	-0.915
SORBS3_O60504_482_GEHICLIR (UniProt O60504)	0.12	0.166
SAR1A_Q9NR31_178_ELNARPMEVFMCSVLKR (UniProt Q9NR31)	-0.614	-0.486
SMARCB1_Q12824_167_TFPLCFDDHDPAVIHENASQPEVLVPIRLDMEIDGQKLR (UniProt Q12824)	-0.0714	0.0299
SP110_Q9HB58_327_DDSTCNSTVETR (UniProt Q9HB58)	0.0292	-0.106
SNTB1_Q13884_515_DGEIQLDLHSCPK (UniProt Q13884)	0.144	0.6
SPAG1_Q07617_825_EACAHLLAITAPK (UniProt Q07617)	-0.0823	-0.0988
SHMT1_P34896_335_VYQHQVVANCR (UniProt P34896)	0.0178	0.112
SMARCA2_P51531_1016_ICNHPYMFQHIEESFAEHLGYSNGVINGAELYR (UniProt P51531)	-0.0517	-0.116
SNRPD2_P62316_63_HCNMVLENVK (UniProt P62316)	-0.117	-0.0606
SAE1_Q9UBE0_303_YCFSEMAPVCAVVGGILAQEIVK (UniProt Q9UBE0)	-0.0632	-0.0869
RTN3_O95197-3_42_SCSSSCAVHDLIFWR (UniProt O95197)	-0.124	-0.737
SMARCD2_Q92925_298_CTLLLMLDHQPPQYK (UniProt Q92925)	-0.0298	-0.00447
RPS17_P08708_35_RVCEEIAIIPSKK (UniProt P08708)	-0.177	0.0725
SNRPB_P14678_43+45_HMNLILCDCDEFRK (UniProt P14678)	-0.0283	-0.00106
SMARCC2_Q8TAQ2_80_CFLDFK (UniProt Q8TAQ2)	-0.00468	0.128
RREB1_Q92766_291_DAMGRPFIQNNPSIPAGFHDLGFTDFSCR (UniProt Q92766)	-0.104	-0.0626
RTN3_O95197-3_46_SCSSSCAVHDLIFWR (UniProt O95197)	-0.00795	-0.919
RSBN1_Q5VWQ0_671_IQLCDNDIYFIPR (UniProt Q5VWQ0)	0.00486	0.13
SEC13_P55735_77_GHEGPVWQVAWAHPMYGNILASCSYDR (UniProt P55735)	-0.107	-0.123
SEC16A_O15027_1293_YWCDAEYDAYR (UniProt O15027)	-0.117	-0.311
